Rows were chosen to be rich in hits. Some 3.5% of all compounds tested hit in one or more screens of this group.
GPR151 ag: activators of human GPR151; Q8TDV0; PathHunter beta-arrestin GPR151 cells, luminescence; activation, % at 11.2 µM; actives 1% (n = 650,000); in the data active = activation above about 4.9%;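 also: 0% = median of compound wells and 100% = cells with positive control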
MITF primary: human MITF inhibition, primary screen; inhibition, % at 2.6 µM; actives 0.91% (n = 650,000); AlphaScreen MITF homodimerization, bead proximity signal; O75030; in the data active = inhibition above about 50%;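 also: 0% = vehicle wells with protein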
Target sequence (O75030 whole entry, looked up): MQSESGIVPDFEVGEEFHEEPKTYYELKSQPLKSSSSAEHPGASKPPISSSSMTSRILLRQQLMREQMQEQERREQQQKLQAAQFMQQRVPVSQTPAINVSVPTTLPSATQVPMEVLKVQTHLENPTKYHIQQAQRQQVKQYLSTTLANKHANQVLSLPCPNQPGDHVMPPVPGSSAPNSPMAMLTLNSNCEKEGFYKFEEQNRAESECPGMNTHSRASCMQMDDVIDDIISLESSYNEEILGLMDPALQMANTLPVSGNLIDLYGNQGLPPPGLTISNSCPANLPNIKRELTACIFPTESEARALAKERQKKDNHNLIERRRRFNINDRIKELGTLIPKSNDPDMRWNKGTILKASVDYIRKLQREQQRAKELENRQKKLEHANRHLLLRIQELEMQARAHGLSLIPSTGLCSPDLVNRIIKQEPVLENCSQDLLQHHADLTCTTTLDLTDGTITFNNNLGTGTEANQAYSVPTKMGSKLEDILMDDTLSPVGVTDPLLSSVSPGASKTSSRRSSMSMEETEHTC
TEAD-YAP block: TEAD-YAP interaction inhibition; HEK-TIYL cells, TEAD-Gal4/YAP UAS-luciferase luminescence; AID 1259422; inhibition, % at 9.12 µM; actives 1.4% (n = 640,000); in the data active = inhibition above about 32%;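 also: 0% = median of test compound wells and 100% = reference inhibitor wells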
FBW7 act: human FBW7 E3 ligase activation, primary screen. Q969H0. AlphaScreen FBW7–phospho-cyclin E peptide binding, activator screen. actives 0.13% (n = 650,000). normalized activity (activation), % at 26.1 µM; in the data active = normalized activity above about 1.9%;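 also: purified mutant Fbw7 with reduced substrate affinity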
MITF inh conf: confirmation of human MITF inhibitors | AlphaScreen MITF homodimerization, biotin/His-MITF beads | shares compounds with MITF primary | inhibition, % at 2.6 µM | actives 16% (n = 4,700);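 active = inhibition above a cutoff derived from the DMSO control wells, cut at about 28% in these data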;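 also: 0% = MITF dimer wells with DMSO only; inhibitors lower the bead chemiluminescence by keeping MITF from dimerizing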
AS interf DR: optically interferes with AlphaScreen signal in dose response; shares compounds with MITF primary; AlphaScreen optical interference counterscreen, cell-free; IC50, µM; actives 6% (n = 480); call rule not given here
AS interf ctr: AlphaScreen optical interference, counter-screen; shares compounds with MITF primary; LysRS AlphaScreen counterscreen, signal interference, triplicate; inhibition, % at 2.6 µM; actives 7.6% (n = 4,700);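 active = inhibition above a cutoff derived from the DMSO control wells, cut at about 30% in these data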
Numbers without * were called inactive; nt = no result given.

SMILES	GPR151 ag	MITF primary	TEAD-YAP block	FBW7 act	MITF inh conf	AS interf ctr	others
C/C(=N\Nc1ccc(S(=O)(=O)O)cc1)c1ccc([N+](=O)[O-])o1	0	60*	-2	0	40*	2	AS interf DR=>6.5
CCn1nc(C)c(NC(=O)c2cc3nc(-c4ccco4)cc(C(F)(F)F)n3n2)c1C	0	0	12	0	nt	nt
CCOc1ccc(NC(=O)CSC2=C(C#N)C(c3ccco3)C(C(=O)Nc3ccccc3C)=C(C)N2)cc1 (stereo not given)	1	63*	7	0	0	3
c1ccc2oc(-c3ccc(-c4nc5ccccc5o4)cc3)nc2c1	-1	7	2	0	nt	nt
Cc1nc(-n2cccc2)sc1C(=O)NCc1ccccc1Cl	0	-5	-5	0	nt	nt
Nc1cc2c(S(=O)(=O)O)cc(S(=O)(=O)O)cc2cc1S(=O)(=O)O	0	52*	1	0	35*	28	AS interf DR=>6.5
C/C=C/c1ccc(OCCCCn2cncn2)c(OC)c1	2	55*	2	0	-10	-8
CNC(=O)c1ccc(S(=O)(=O)N2CCCC2)o1	0	-12	-3	0	nt	nt
CSc1ccc(CN2CCN(CCO)CC2)cc1	-1	80*	-10	0	-2	0
CN(C)CCCNCC(=O)c1c(-c2ccccc2)n(C)c2ccccc12	0	51*	-12	1	-7	8
Cc1cnc(Nc2ccc(-n3ccnc3)cc2)nc1Nc1ccccc1	2	52*	37*	0	-13	-1
CN1CCN(CC(O)Cn2cc(C=O)c3ccccc32)CC1 (stereo not given)	2	66*	-15	0	0	-5
COc1cc(SC)ccc1C(=O)Nc1nc2c(s1)C(=O)CC(C)(C)C2	-2	13	-22	1	nt	nt
COc1ccc(C(=O)CN2Cc3ccccc3C2=N)cc1OC	0	12	-84	0	nt	nt
CN(C)c1ccc(-c2oc3c(ccc4ccccc43)c(=O)c2O)cc1	-1	-7	26	0	nt	nt
Nc1ccc(NC(=O)c2ccc(C(=O)Nc3ccc(N)cc3N)cc2)c(N)c1	0	14	2	0	nt	nt
CCCC1CCC(C2CCC(=O)CC2)CC1 (stereo not given)	3	53*	-5	0	14	13
COC(=O)c1ccc(N2C(=O)CSC23C(=O)Nc2ccccc23)cc1 (stereo not given)	1	5	4	0	nt	nt
CCN(CCN(C)C)Cc1ccc(Cl)cc1Cl	0	56*	-6	0	-5	-5
CNC(=O)/C(C#N)=C/c1c(Oc2ccc(C)cc2)nc2ccccn2c1=O	-6	-1	6	0	nt	nt
CCN(CCN(C)C)Cc1ccc(Cl)c(Cl)c1	1	54*	-5	0	3	-5
COc1cc(C(=O)Nc2ccc(C)c(C)c2)cc(OC)c1OC	0	12	-1	1	nt	nt
Fc1ccccc1CN1CCN(C2CCCCC2)CC1	1	61*	1	0	8	-1
O=C(NCc1ccccc1)NCC(c1ccsc1)N1CCCC1 (stereo not given)	-2	6	-4	0	nt	nt
O=C(NC1CCCC1)C(c1ccc(F)cc1)N(Cc1cccs1)C(=O)c1csnn1 (stereo not given)	-1	5	14	0	nt	nt
SMILES	GPR151 ag	MITF primary	TEAD-YAP block	FBW7 act	MITF inh conf	AS interf ctr	others
CCN1CCN(CCOc2cccc(Oc3ccccc3)c2)CC1	1	74*	0	0	7	11
O=C(c1ccc(F)cc1)N1CCN(Cc2cccnc2)CC1	-1	72*	1	0	8	6
CCN1CCN(CC(=O)Nc2ccc(F)cc2)CC1	0	83*	-1	0	17	21
COc1ccc(OC)c(/C=c2/sc3nc(=O)c(-c4ccccc4)nn3c2=O)c1	-1	10	1	0	nt	nt
COc1cc(OC)c(OC)cc1CN1CCN(Cc2c[nH]c3ccccc23)CC1	0	55*	14	0	4	-6
Cc1cc(C)cc(OCCCCn2cncn2)c1	0	61*	0	0	1	5
CC(NC(=O)c1cnccn1)c1nc(-c2ccncc2)n[nH]1 (stereo not given)	-1	2	6	0	nt	nt
COC(=O)C1C(c2ccc([N+](=O)[O-])cc2)=NN(c2ccc(Br)cc2Br)C1C(=O)OC (stereo not given)	-1	6	10	0	nt	nt
CC(=O)c1cccc(N2C(=O)c3ccc(C(=O)OCC(=O)c4ccc([N+](=O)[O-])cc4)cc3C2=O)c1	1	60*	-3	0	21	26
FC(F)(F)c1cccc(CNc2ccc(Br)cn2)c1	1	17	11	1	nt	nt
CCN(CC)CC(=O)OC1CC2CCC1(C)C2(C)C (stereo not given)	-1	-2	-1	0	nt	nt
CCOC(=O)c1c(N)sc(C(=O)OC)c1CC(=O)OC	2	0	7	0	nt	nt
COc1ccc(CN2CCN(C/C=C/c3ccccc3)CC2)c(O)c1	-1	19	11	1	nt	nt
CC1=C(C(=O)OC2CCCC2)C(c2ccccc2Cl)NC(=O)N1 (stereo not given)	1	-3	-15	0	nt	nt
CC1CCC(N2CCN(Cc3cccc([N+](=O)[O-])c3)CC2)CC1 (stereo not given)	0	60*	-6	0	2	0
CCC(C)c1ccccc1OCCCNCCCOC (stereo not given)	1	60*	1	0	3	1
Cc1ccc(CNC(=O)/C=C/c2ccc(F)cc2)cc1	0	8	2	0	nt	nt
Cc1cccc(-n2nc([N+](=O)[O-])c(=Nc3ccc(F)cc3)n2O)c1	-1	72*	-15	0	9	6
O=C(CNC1CCCCCC1)Nc1ccc(CN2CCCCC2)cc1	0	67*	5	0	8	15
O=S(=O)(Nc1ccc(O)c(Br)c1)c1ccc(F)cc1	0	-2	4	0	nt	nt
CCC(C)(C)C1CCC2(CC1)NC(=O)NC2=O (stereo not given)	-1	-2	-12	0	nt	nt
O=C(CCCOc1ccc(Cl)cc1Cl)Nc1cccc(Br)c1	-2	7	8	0	nt	nt
COc1cc(OC)c(CN2CCCC(O)C2)cc1Br (stereo not given)	-1	54*	5	2	33*	-4	AS interf DR=>6.5
Cc1ccc(C2NS(=O)(=O)N=C2N)cc1 (stereo not given)	1	52*	5	0	10	15
O=C(/C=C/c1ccc2c(c1)OCO2)CC1(O)C(=O)N(Cc2ccccc2)c2ccccc21 (stereo not given)	0	68*	16	0	6	14
O=C(NCC(c1ccsc1)N1CCOCC1)NC(c1ccccc1)c1ccccc1 (stereo not given)	-1	-1	-4	0	nt	nt
O=C(/C=C/c1c(Cl)nc2sccn12)N1CCCCC1	0	-7	-18	0	nt	nt
CCOC(=O)c1ccc(NC(=O)CN2CCN(CC(=O)c3ccco3)CC2)cc1	0	79*	2	0	5	20

Screens: PubChem BioAssay, The Scripps Research Institute Molecular Screening Center
